In PubChem BioAssay AID624171 (National Center for Advancing Translational Sciences (NCATS), 2012):
The whole screen tested about 410,000 compounds, of which about 1,200 (0.29%) were called active. Another 2% or so got no clear call; they are omitted. For the sample, actives were picked, then their nearest neighbours and some compounds at random. Unmarked numbers belong to inactive results. The call rests on the fitted dose curve; in most records, active means well fitted activation curve with a large enough effect; inconclusive means small, poorly fitted or top-dose-only effect; inactive means flat fitted curve, though single readings scatter.

Test: qHTS of Nrf2 Activators; further: nearly all actives have a fitted effect of over 65% in size; on activation: % of control where 0% means no effect
Settings: AREc32 ARE-luciferase reporter (MCF7-derived line), luminescence, 24 h; series mostly up to 46.1 µM; activation: at the top concentration
Text: Many diseases have some form of oxidative stress injury and ties to inflammation, causing a host of problems for the patient. The antioxidant response element (ARE) plays an important role in alleviating the harmful effects of oxidative stress. The antioxidant response element (ARE) is a transcriptional regulatory element involved in the activation of genes coding for a number of antioxidant proteins and detoxifying enzymes. These enzymes work in concert to protect tissues from oxidative insults and chemical toxicities in human hepatocytes and immune cells. The protective effects of ARE activation are primarily triggered through Nrf2 (NF-E2-related factor) binding to and activating AREs. It is known that Nrf2 controls the production of over 250 antioxidant and detoxification proteins (Hu et al., 2006), thereby protecting tissues by increasing cellular antioxidant content and suppressing inflammatory signaling pathways. The transcription factor Nrf2 is a central link between oxidative chemicals, such as phenolic antioxidants and electrophilic compounds, and the activation of ARE. Nrf2 levels are constitutively low as a consequence of its interaction with Keap1, which targets its degradation (Zipper and Mulcahy, 2002). Electrophiles react with key cysteine residues in Keap1, releasing Nrf2 and allowing its translocation to the nucleus. Once within the nucleus, Nrf2 complexes with coactivators such as p300, and binds to the AREs to induce gene transcription of cytoprotective enzymes, resulting in the prevention of toxicity. Activation of Nrf2 protects tissues by increasing cellular antioxidant content and suppressing inflammatory signaling pathways. Identifying novel and potent Nrf2 activators by using the AREc32 cell line to detect ARE activation by small molecules will lead to the identification and development of probes to study protective pathways in multiple tissues. These specific probes are essential to study the ARE pathway, and eventually to determine whether this pathway does activate genes that could protect against a host of diseases, including cardiovascular diseases, obesity, diabetes, Alzheimer's, and Parkinson's disease.
This project's aim is to identify novel and potent Nrf2 activators by using the AREc32 cell line to detect ARE activation by small molecules, which will lead to the identification and development of probes to study the ARE pathway.
NIH Chemical Genomics Center [NCGC]
NIH Molecular Libraries Probe Centers Network [MLPCN]
Assay Submitter (PI): Curtis Klaassen, University of Kansas Medical Center
5 uL of 1000 cells/well of AREc32_Fluc cells are seeded into 1536-well plate in OPTI-MEM medium with 5% FBS. The plates are incubated overnight at 37 deg C with 5% CO2. Then through pin tool transfer, 23 nL of compounds are added to each well before a 24 hr incubation at 37 deg C with 5% CO2. After the addition of 2.5 uL of Steady-Glo. the plates are kept at RT for 30 min, before they are read on the ViewLux.
Potency means the concentration at half of the fitted maximal effect.

| SMILES | activation | Potency |
| --- | --- | --- |
| Cc1ccc(-n2c(/C=C/c3cccc(C(F)(F)F)c3)nc3ccccc3c2=O)cc1 | 3.6% |  |
| CCNc1nc2[nH]c(=O)c3c(c2s1)OC(N)=C(C#N)C3c1cccs1 (stereo not given) | 2.92% |  |
| COc1ccc(C2C=C(C)Oc3c2c(=O)oc2ccccc32)cc1OC (stereo not given) | -1.49% |  |
| Cc1cccc(Cn2cccc(C(=O)Nc3ccc4c(c3)OCCO4)c2=O)c1 | -0.518% |  |
| N#CC1=C(N)Oc2c(c(=O)oc3ccccc23)C1c1ccccc1OC(=O)c1cccs1 (stereo not given) |  | 11.2 µM (active) |
